Source: PubChem BioAssay
An excerpt weighted towards active compounds, which were near 6% of everything screened.
Tau fluor counter – counter-screen for tau fibril formation inhibitors; Potency, µM (highest dose often 57.7 µM), inactives show top-dose activity change, negative = decrease; AID 1463; tau K18 P301L Alexa594 fluorescence, heparin fibrillization; actives 0.93% (n = 280,000); also: nearly all actives have a fitted effect of over 55% in size
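Human K18 P301L tau (15 uM unlabeled plus 0.24 uM Alexa 594-labeled, final) in 100 mM sodium acetate pH 7 was mixed with compound and 20 uM heparin and incubated 6 hr at 37 C.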
VDR inh – vitamin D3 receptor (human) inhibition; P11473; VDR-SRC2-3 peptide fluorescence polarization, 2 h; Potency, µM, for inactives: max response, negative = inhibition, usual class: inhibitors; actives 0.93% (n = 400,000); AID 504847
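FP read-out; VDR + SRC2-3 coactivator peptide; 23 nl compound by pintool; 2 h RT incubation; reagents held at 4 deg C, protected from light.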
PLK1 PBD inh – PLK1 (human) polo-box domain binding inhibition. Plk1 PBD binding of FITC phosphopeptide, fluorescence polarization. Potency, µM, for inactives: max response, negative = inhibition, most hits filed as inhibitors. actives 2.8% (n = 360,000). AID 720504; also: series mostly up to about 57 µM; nearly all actives have a fitted effect of over 65% in size
Target sequence (P53350 whole entry, looked up, the tested form may be a part): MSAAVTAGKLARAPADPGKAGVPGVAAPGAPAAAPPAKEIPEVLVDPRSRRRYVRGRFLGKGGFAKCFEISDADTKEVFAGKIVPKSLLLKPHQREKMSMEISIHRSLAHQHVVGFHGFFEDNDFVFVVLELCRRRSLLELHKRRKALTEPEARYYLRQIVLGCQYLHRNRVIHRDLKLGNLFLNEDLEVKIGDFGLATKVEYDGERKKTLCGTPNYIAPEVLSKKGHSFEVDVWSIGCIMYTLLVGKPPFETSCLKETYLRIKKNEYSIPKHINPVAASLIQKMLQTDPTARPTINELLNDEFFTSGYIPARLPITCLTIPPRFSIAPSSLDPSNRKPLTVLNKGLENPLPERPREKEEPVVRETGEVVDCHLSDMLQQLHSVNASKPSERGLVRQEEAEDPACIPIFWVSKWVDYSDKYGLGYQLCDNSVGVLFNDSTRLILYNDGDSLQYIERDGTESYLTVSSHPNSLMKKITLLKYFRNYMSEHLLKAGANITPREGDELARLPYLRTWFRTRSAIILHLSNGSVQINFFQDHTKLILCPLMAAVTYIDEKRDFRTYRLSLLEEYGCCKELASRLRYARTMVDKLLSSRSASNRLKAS
Tau ThT inhib – tau fibrillization inhibition (ThT binding) | Potency, µM (titrated, usually from 57.4 µM), without a hit: at the highest dose activity, negative = inhibition, hits mostly inhibitors | AID 1460 | actives 2.1% (n = 270,000) | P10636 | recombinant tau K18 P301L, heparin-induced fibrillization, ThT fluorescence; also: nearly all actives have a fitted effect of over 55% in size
Target sequence (P10636 561-689 P618L limits assumed): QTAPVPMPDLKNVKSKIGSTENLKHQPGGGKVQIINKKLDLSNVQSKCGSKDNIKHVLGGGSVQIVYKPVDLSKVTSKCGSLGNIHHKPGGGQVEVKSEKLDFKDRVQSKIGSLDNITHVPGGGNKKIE
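Using a mix of unlabeled (15 uM) and Alexa 594-labeled (0.24 uM) tau K18 P301L, heparin-triggered fibrillization over 6 hr at 37 C was scored by ThT fluorescence.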
Tau fibril FP – blocks human tau fibril formation measured by polarization; Potency, µM (doses to about 57.7 µM), without a hit: at the top dose activity, negative = inhibition, most hits filed as inhibitors; actives 0.39% (n = 280,000); P10636; K18 P301L tau heparin fibrillization, Alexa594 FP, 6 h; also: nearly all actives have a fitted effect of over 55% in size
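FP of Alexa 594-tau after heparin (20 uM) induction. Substrate: human K18 P301L, 15 uM unlabeled, 0.24 uM labeled. Buffer 100 mM sodium acetate pH 7. 6 hr, 37 C.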
Sfp PPTase inh – Sfp phosphopantetheinyl transferase inhibition; Q9F4F7; Biochemical Sfp PPTase activity, qHTS; Potency, µM, for inactives: largest response in the series, negative = inhibition, hits mostly inhibitors; actives 3.5% (n = 310,000); AID 1490;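 also: the enzyme is Sfp with the accession as filed and its product quenches rhodamine fluorescence; 0% = enzyme reaction without inhibitor and -100% = no enzyme wells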
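Step 1, compound plus 15 nM Sfp-PPTase, 15 min, room temperature. Step 2, add rhodamine-CoA (5 uM) and BHQ-2-YbbR (12.5 uM). Step 3, read 525/598 nm fluorescence at 0 and 30 min.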
* = called active by the depositor; ? = inconclusive; nt = no result given; ! = a repeat was not active; [ ] = dose if it differs, or a comment. Calls follow the shape of the dose curve; as a rule, active = well fitted curve in the direction sought with a large enough effect; inconclusive = small, poorly fitted or top-dose-only effect, or another doubt; inactive = no such curve, though single readings can be large; an effect the other way counts as inactive or inconclusive. Unless noted, % is scaled to controls: 0 for no effect and ±100 for the full control effect; potency is read from the fitted curve at half-maximal effect.

SMILES	Tau fluor counter	VDR inh	PLK1 PBD inh	Tau ThT inhib	Tau fibril FP	Sfp PPTase inh
Cc1nn(-c2ccc3nnc(C)n3n2)c(C)c1CCC(=O)Nc1ccc(OC(F)(F)F)cc1	-6.5%	-9.5%	nt	-14.4%	-1.4%	nt
Cn1c2nc3ccccc3c-2nc2ccccc21	nt	nt	-6.8%	nt	nt	nt
Cc1ccc(NS(=O)(=O)c2ccc3[nH]c4c(c3c2)CCCC4)cc1N(C)C	22.4µM*[quencher]	6.2%	nt	-6.7%	13.1%	nt
COc1ccc(OC)c(S(=O)(=O)N2CCC(n3c(C)nc4cccnc43)CC2)c1	-5.7%	8.7%	nt	4.7%	-4.0%	nt
Cc1ccccc1N=C1NC(=O)/C(=C/c2cccn2-c2cccc(C(=O)O)c2)S1	-13.6%	-12.3%	16.8µM*	?	-6.4%	-0.4%
COc1ccc(NS(=O)(=O)c2ccc(N3CCOCC3)c(NC(=O)c3ccc(OC)cc3)c2)cc1	-22.8%	5.9%	-4.5%	-7.6%	0.7%	22.3%
O=S(=O)(Nc1c(O)ccc2ccccc12)c1ccccc1	nt	?	23.8µM*	nt	nt	nt
CC(C)CCN=Cc1c(O)n(-c2ccccc2)c(=O)c2ccccc12	-18.5%	-0.4%	-6.5%	-15.4%	-1.5%	56.2µM*
O=C(Nc1ccc(F)cc1F)c1csc(-c2ccncc2)n1	-2.7%	-1.1%	-5.0%	-7.7%	4.7%	9.0%
Cn1c2c(c(=O)n(C)c1=O)C(c1ccccc1F)C(C#N)=C(N)O2 (centres undefined)	-18.6%	-13.6%	?	20µM*	?	-22.3%
Cc1cc2cc(C(c3nnnn3Cc3ccccc3)N3CCc4ccccc43)c(=O)[nH]c2cc1C (centres undefined)	-30.0%	6.7%	-6.3%	15.8µM*	?	35.5µM*
O=C(N/N=C/c1c[nH]c2ccccc12)c1ccn(Cc2ccc(Cl)cc2Cl)n1	12.6µM*[quencher]	-15.2%	5.2%	?	16.7%	1.9%
CCN1CCN(CCC2Oc3cc([N+](=O)[O-])ccc3NC2=O)CC1 (centres undefined)	-1.6%	7.4%	-2.3%	-19.7%	6.6%	15.9%
COC(=O)CCC(=O)N1CCC(CCC(=O)NCc2ccc(F)cc2)CC1	nt	?	-2.8%	nt	nt	11.1%
CCOCCCn1c(SCC(=O)Nc2ccccc2CC)nc2ccccc2c1=O	-11.7%	-3.5%	nt	-7.1%	-2.5%	nt
CN=c1scc(-c2ccc([N+](=O)[O-])cc2)n1/N=C/c1ccco1	-28.8%	-14.0%	-2.3%	3.55µM*	-6.3%	7.5%
Cc1ccc(Cl)cc1N1CCN(CCNC(=O)Nc2ccc(Cl)cc2)CC1	?	-6.7%	nt	-1.1%	12.6µM*	nt
CCN(CC)S(=O)(=O)c1ccc(NC2=NS(=O)(=O)c3ccccc32)cc1	-10.7%	8.6%	1.4%	-1.0%	-5.7%	7.3%
CCc1ccc2oc(-c3cccc(NC(=O)C(C)(C)Oc4ccc(Br)cc4)c3)nc2c1	-27.4%	4.8%	nt	-4.2%	-16.2%	nt
CCOC(=O)N1CCc2c(sc3c2c(=O)n(Cc2ccccc2)c(=O)n3CC(=O)Nc2c(C)cccc2C)C1	-10.3%	4.8%	nt	-8.3%	-9.9%	nt
Cc1ccc(-c2nc(CN3CCCCC3)cc(CN3CCCCC3)c2O)cc1	-5.4%	11.6%	-11.7%	-11.7%	2.4%	39.8µM*
CC1CCN(S(=O)(=O)c2ccc([N+](=O)[O-])cc2)CC1	nt	6.3%	-13.0%	nt	nt	11.3%
Oc1ccc(/C=N/N2CCN(C3c4ccccc4-c4ccccc43)CC2)c(O)c1	12.6µM*[quencher]	0.6%	-4.1%	-18.2%	?	24.3%
O=C(NCc1ccccn1)c1cc(-c2ccc(-c3ccccc3)cc2)nc2ccccc12	-25.7%	1.0%	?	5.5%	-2.3%	25.1µM*
O=C1O[C@@H]([C@@H](O)CO)[C@@H](O)[C@H]1O	nt	-19.5%	nt	nt	nt	10.0%
SMILES	Tau fluor counter	VDR inh	PLK1 PBD inh	Tau ThT inhib	Tau fibril FP	Sfp PPTase inh
CCCC1=Nc2cc(C(=O)N3CCCC3)ccc2Sc2ccc(C)cc21	nt	-21.8%	26.7µM*	nt	nt	-12.9%
CCOc1cc(-c2nc3c(c(CC)nn3-c3ccccc3)c3cc(OC)c(OC)cc23)ccc1O	?	9.3%	nt	-9.8%	-4.7%	nt
CC(=O)c1ccc(NC(=O)c2nc(-c3ccc(Cl)cc3)n3c2CCCCC3)cc1	-16.2%	9.8%	nt	0.6%	-1.0%	nt
Cc1ccc(-n2ncc3c2CC(C)(C)CC3NC(=O)CCc2cccnc2)cc1 (centres undefined)	nt	7.9%	-3.2%	nt	nt	14.3%
Cc1cc(C)cc(NC(=O)Nc2ccc3nc(N4CCN(C)CC4)cc(C)c3c2)c1	7.94µM*[quencher]	12.5%	nt	?	?	nt
N#C/C(=C/c1ccc(O)c(O)c1)C(=O)OC/C=C/c1ccccc1	11.2µM*[quencher]	-7.6%	nt	11.2µM*	?	19.5%
C/C(=N\NC(=O)c1cccc(N/N=C(\C)c2ccccc2)c1)c1ccccc1	-26.1%	?	-11.3%	?	16.2%	12.3%
CC1CC(C)CN(C(=O)c2cn(C)c3ccc(S(=O)(=O)N(C)C)cc3c2=O)C1 (centres undefined)	-5.5%	1.1%	-0.3%	-9.3%	-3.3%	11.9%
CC(C)(C)c1nnc(NS(=O)(=O)c2ccc(F)cc2)s1	nt	79.4µM*	9.47µM*	nt	nt	nt
Nc1cc(=O)[nH]c(SCC(=O)N2CCCc3ccccc32)n1	-6.4%	4.0%	-4.1%	-7.8%	-3.4%	17.3%
CN(C)c1ccc(C(=O)C(=O)c2ccccc2)cc1	nt	9.5%	-1.1%	nt	nt	-0.9%
CC1NC(=O)COC1c1ccccc1 (centres undefined)	nt	nt	-13.7%	nt	nt	nt
Cc1ccc2nc3c(nc2c1C)C(O)=C3O	?	?	10.6µM*	nt	?	-15.9%
COc1ccc(Cl)cc1-n1c(N)c(C(N)=O)sc1=S	-5.8%	79.4µM*	11.9µM*	-3.3%	-11.6%	15.8µM*
CCOC(=O)c1ccccc1NC(=O)c1cn(CC)c2nc(C)ccc2c1=O	-11.2%	?	26.7µM*	-15.5%	2.7%	2.3%
CC(=O)Oc1c(I)cc(I)cc1C(=O)Nc1ccc(Cl)cc1	nt	-17.5%	-6.9%	nt	nt	16.7%
COc1ccc(C2C=C(c3cccs3)Nc3nc(CCCO)nn32)cc1 (centres undefined)	-12.0%	nt	nt	?	?	15.8µM*
O=C(Nc1cccc(-c2nc3ccccc3o2)c1)C(F)(F)F	-13.0%	-3.2%	nt	-5.9%	?	nt
O=C(CCN1C(=O)C2C3CCC(C3)C2C1=O)Nc1ccc(F)cc1 (centres undefined)	nt	1.2%	-5.1%	nt	nt	8.8%
O=S(=O)(NC1=NCCCCC1)c1ccc(Cl)cc1	-2.1%	-15.6%	-1.2%	-5.2%	-3.2%	17.9%
